Only some compounds are listed: those with a hit (about 19% of all), similar ones and a draw of the others.
MCF10A rereplic: A quantitative high throughput screen for small molecules that induce DNA re-replication in MCF 10a normal breast cells; MCF 10A DNA re-replication, Hoechst nuclear intensity, 48 h; Potency, µM (titrated, usually from 46.1 µM), most hits filed as activators; 350,000 tested, 2.9% active; note: nearly all actives have a fitted effect of over 50% in size
DT40 TDP1 no CPT: qHTS for Inhibitors of human tyrosyl-DNA phosphodiesterase 1 (TDP1): qHTS in cells in absence of CPT; DT40 Tdp1-/- hTDP1 cells, no CPT, ATP luminescence, 48 h; Potency, µM (highest dose often 46.2 µM), actives largely listed as inhibitors; 420,000 tested, 15% active; note: nearly all actives have a fitted effect of over 55% in size
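Seeded 400 DT40-hTDP1 cells/well (vehicle DMSO, no 20 nM CPT); pinned compounds; ≥48 hr at 37 °C; CellTiter-Glo luminescence as viability measure.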
IL1B secr inh: qHTS for Inhibitors of Inflammasome Signaling: IL-1-beta AlphaLISA Primary Screen. THP-1 LPS/ATP IL-1B secretion, AlphaLISA, 16 h; stronger effect = lower value. activity change, % at 57.5 µM. 360,000 tested, 4.7% active. AID 743279, 2014; in the data active = activity change below about -50%; inconclusive = mostly about -30% to -49%
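THP-1 cells pretreated 1 hr with compounds (up to 57.5 uM final), then stimulated with LPS (250 ng/mL final) plus ATP (1.25 mM final); secreted IL-1B measured by AlphaLISA after 16 hr, decreased signal indicating inhibition.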
SW480 rerep: A quantitative high throughput screen for small molecules that induce DNA re-replication in SW480 colon adenocarcinoma cells | SW480 DNA re-replication, Hoechst DNA content imaging, 48 h | Potency, µM (titrated, usually from 46.1 µM), actives largely listed as activators | 340,000 tested, 1.8% active; note: nearly all actives have a fitted effect of over 55% in size
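Compounds, transferred as 23 nL by pin tool, were incubated with cells for 48 hr; DNA content per nucleus was then quantified by Hoechst staining and fluorescence plate imaging.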
TDP1 cell CPT: qHTS for Inhibitors of human tyrosyl-DNA phosphodiesterase 1 (TDP1): qHTS in cells in presence of CPT. AID 686979, 2013. chicken DT40 Tdp1-/-;hTDP1 cells + 20 nM CPT, ATP luminescence, 48 h. Potency, µM (doses to about 46.2 µM), usual class: inhibitors. 420,000 tested, 12% active; note: nearly all actives have a fitted effect of over 55% in size
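Cell growth measured by CellTiter-Glo luminescence after a minimum 48 h, 37 C compound exposure with 20 nM CPT in Tdp1-knockout DT40 cells stably expressing hTDP1, seeded 400/well; qHTS titration format.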
BCR signal inh: qHTS Assay to Find Inhibitors of Chronic Active B-Cell Receptor Signaling. 340,000 tested, 0.05% active. Potency, µM (series often up to 46.1 µM), actives largely listed as inhibitors. AID 493014, 2011. ABC-DLBCL IkBa-CBG/CBR reporter, luminescence ratio, 4 h; active = well fitted inhibition curve with a large enough effect in the signal ratio, with a control signal flat, not every such curve was filed as active; inconclusive = small, poorly fitted or top-dose-only effect, or effect the other way, or a change in a side signal; the % refers to the signal ratio
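Concentration-response series (up to 46 uM) were applied to TMD8 dual-reporter cells for 4 h at 37C with doxycycline. Green/red ratio, after filter-overlap correction, defined %Activity; red signal alone was normalised to basal cells and zero luminescence.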
Numbers stand for hits. Unless noted, calls come from the whole dose curve; as a rule, active = well fitted curve in the direction sought with a large enough effect; inconclusive = small, poorly fitted or top-dose-only effect, or another doubt; inactive = no such curve, though single readings can be large; an effect the other way counts as inactive or inconclusive.

`CCCN(CCC)c1nc(-c2ccccn2)nc2ccccc12` gave MCF10A rereplic 21µM, DT40 TDP1 no CPT 3.3µM, IL1B secr inh -96, SW480 rerep 10µM, TDP1 cell CPT 1.3µM and BCR signal inh inconclusive.
`CCN(CC)c1cc(CS(=O)c2ccccc2)nc(-c2ccccc2)n1` (centres undefined) gave MCF10A rereplic inconclusive, DT40 TDP1 no CPT inconclusive, IL1B secr inh -50.1, SW480 rerep inactive and TDP1 cell CPT 20.6µM.
CC1(Cc2cc(Cl)ccc2C(F)(F)F)C(=O)Nc2cc(F)ccc21 (centres undefined) was read as DT40 TDP1 no CPT 14.6µM, IL1B secr inh inactive and TDP1 cell CPT 25.9µM.
Cc1ccc(S(=O)(=O)N2C[C@H]3N(C(=O)OC(C)C)N(C(=O)OC(C)C)C[C@H](OC(=O)Nc4cccs4)[C@@]3(O)C2)cc1 was read as DT40 TDP1 no CPT 23.1µM, IL1B secr inh -80.4 and TDP1 cell CPT inconclusive.
`C=CC[C@@H](CC(=O)N(CCO)Cc1ccccc1)C(=O)N[C@@H](C)COC(=O)[C@@H](CC=C)CC(=O)OC(C)(C)C` gave MCF10A rereplic inactive, DT40 TDP1 no CPT inconclusive, IL1B secr inh inactive, SW480 rerep inactive, TDP1 cell CPT inconclusive and BCR signal inh inactive.
`COCCCN1C(=O)C(CC(=O)NCCN2CCOCC2)CC(C(=O)N2CCOCC2)=C1C` (centres undefined) gave DT40 TDP1 no CPT inactive, IL1B secr inh inactive and TDP1 cell CPT inactive.
CCOC(=O)c1c(S(=O)(=O)N2CCCC(C(=O)Nc3ccccn3)C2)c(C)n(C)c1C (centres undefined) was read as DT40 TDP1 no CPT inactive, TDP1 cell CPT inactive and BCR signal inh inconclusive.
For CC(Oc1ccccc1)C(=O)Nc1ccc(S(=O)(=O)N2CCN(C)CC2)cc1 (centres undefined) the results were MCF10A rereplic inactive, DT40 TDP1 no CPT inactive, IL1B secr inh inactive, SW480 rerep inactive, TDP1 cell CPT inconclusive and BCR signal inh inactive.
Screening COc1ccc(C2CC(=O)Oc3cc(C)cc(C)c32)cc1 (centres undefined) returned MCF10A rereplic inactive, DT40 TDP1 no CPT inconclusive, IL1B secr inh inactive, SW480 rerep inconclusive, TDP1 cell CPT inconclusive and BCR signal inh inactive.
Screening C[C@H](O)[C@@H]1C(=O)N2CCc3c([nH]c4ccccc34)[C@@H]2C[C@@H]1N(C)C(=O)Nc1cccc2ccccc12 returned DT40 TDP1 no CPT inconclusive, IL1B secr inh inactive and TDP1 cell CPT inconclusive.
CCOC(=O)c1[nH]c(C)c(C(=O)NCc2cccc(OC)c2)c1C was read as DT40 TDP1 no CPT inactive and TDP1 cell CPT inactive.
Screening O=C(COC(=O)Cc1c(F)cccc1Cl)NC1CCS(=O)(=O)C1 (centres undefined) returned MCF10A rereplic inactive, DT40 TDP1 no CPT inactive, IL1B secr inh inactive, SW480 rerep inactive, TDP1 cell CPT inactive and BCR signal inh inactive.
For CC(=O)N1N=C(c2cccc(NS(=O)(=O)c3ccc(C)cc3)c2)CC1c1ccco1 (centres undefined) the results were MCF10A rereplic inconclusive, DT40 TDP1 no CPT inconclusive, IL1B secr inh inactive, SW480 rerep 16µM, TDP1 cell CPT inconclusive and BCR signal inh inconclusive.
Screening Cc1ccc(S(=O)(=O)N2CCN(C)CC2)c(C)c1 returned MCF10A rereplic inactive, DT40 TDP1 no CPT inactive, IL1B secr inh inactive, SW480 rerep inactive, TDP1 cell CPT inactive and BCR signal inh inconclusive.
Screening O=C(Nc1cccc(Cl)c1)N1CCN(C/C=C/c2ccccc2)CC1 returned MCF10A rereplic inactive, DT40 TDP1 no CPT inactive, IL1B secr inh -51, SW480 rerep inactive, TDP1 cell CPT inconclusive and BCR signal inh inactive.
For COc1cccc2c1C(=O)CC1C2CCC2CC(=O)CCC21C (centres undefined) the results were MCF10A rereplic inactive, DT40 TDP1 no CPT inactive, IL1B secr inh inactive, SW480 rerep inactive and TDP1 cell CPT inactive.

Compound activity: PubChem BioAssay, National Center for Advancing Translational Sciences (NCATS)
